Assay [1] can be described thus: NCI Yeast Anticancer Drug Screen. Data for the rad50 strain (AID 155).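 Note: 0% = growth of vehicle-only cultures of the same strain.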 Particulars: S. cerevisiae rad50 strain growth inhibition, stronger effect = higher value. An outline of the steps:
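Genetically altered yeast (DNA repair pathway); compound treatment; growth inhibition vs vehicle ctrl.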

Assay [2] can be described thus: NCI Yeast Anticancer Drug Screen. Data for the mec2-1 strain (AID 157). Particulars: S. cerevisiae mec2-1 strain, stronger effect = higher value. The essentials: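 Test agents were screened against the mec2-1 yeast strain, with defined DNA repair or cell cycle alteration. Growth was scored as inhibition against vehicle-only controls.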
The nature of assay [3]: NCI Yeast Anticancer Drug Screen. Data for the sgs1 mgt1 strain (AID 161).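 Note: 0% = growth of cultures given vehicle only.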 Particulars: S. cerevisiae sgs1 mgt1 strain, stronger effect = higher value. The essentials:
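Mutant yeast exposed to compound; growth scored against vehicle-only wells.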

A short description of assay [4]: NCI Yeast Anticancer Drug Screen. Data for the cln2 rad14 strain (AID 165).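 Note: 0% = growth equal to vehicle treated cultures.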 Particulars: S. cerevisiae cln2 rad14 strain, stronger effect = higher value. An outline of the steps: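 Growth of compound-exposed yeast (cln2 rad14 genotype) measured and expressed as inhibition relative to vehicle.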
The nature of assay [5]: NCI Yeast Anticancer Drug Screen. Data for the bub3 strain (AID 167). As to conditions: S. cerevisiae bub3 mutant strain, stronger effect = higher value. The essentials:
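Yeast carrying a defined mutation is treated with each compound, and growth is compared with that of vehicle-exposed cells to give inhibition.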

The nature of assay [6]: NCI Yeast Anticancer Drug Screen. Data for the mlh1 rad18 strain (AID 175). As to conditions: S. cerevisiae mlh1 rad18 strain growth inhibition, stronger effect = higher value. The essentials:
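In this whole-cell yeast screen, a strain with altered DNA damage repair is challenged with compound, and its growth is measured against matched vehicle-treated controls.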

Where [7] appears, read: at 5.0 µM (retest, dose inferred, filed as 0.5).
Where [8] appears, read: at 50.0 µM (retest, dose inferred, filed as 5.0).

The structures appear in SMILES notation. Where “and” joins values, the source holds several entries; their conditions need not be identical. Identical values can stand only once. This is part of a sample that, as a whole, favours compounds with a hit. Of some 79,000 tested, about 15% had one in any assay. Calls of active or inactive are those of the source. Cut-off read from the data, not from the text of the source: active = growth inhibition above about 70%; inactive = the rest.

For the compound `C[CH2][Sn][CH2]C.c1cc[c]([Ge]([c]2ccccc2)[c]2ccccc2)cc1.c1cc[c]([Sn]([c]2ccccc2)[c]2ccccc2)cc1`, the growth inhibition in assay [1] (setting [7]) is 99% (active); in assay [1] (setting [8]), 96% (active); in assay [1] (at 50.0 µM) it was 99.2% (active); in assay [2] (setting [7]), 99% (active); in assay [2] (setting [8]), 98% (active); in assay [2] (at 50.0 µM) it was 99.5% (active). The growth inhibition was 100% (active) in assay [3] (setting [7]); 98% (active) in assay [3] (setting [8]); 99.5% (active) in assay [3] (at 50.0 µM); 98% (active) in assay [4] (setting [7]); 97% (active) in assay [4] (setting [8]); 98.4% (active) in assay [4] (at 50.0 µM). Moreover, the growth inhibition in assay [5] (setting [7]) was 99% (active); in assay [5] (setting [8]) it was 95% (active); in assay [5] (at 50.0 µM), 99.3% (active); in assay [6] (setting [7]) it was 99% (active); in assay [6] (setting [8]), 97% (active); in assay [6] (at 50.0 µM), 98.8% (active).
Turning to `NC(=O)CNCc1ccc([As]=O)cc1` (stereo unspecified), the growth inhibition in assay [1] (setting [7]) is 2% (inactive); in assay [1] (setting [8]), 1% (inactive); in assay [1] (at 50.0 µM) it was 72.8% (active); in assay [2] (setting [7]), 3% (inactive); in assay [2] (setting [8]) it was -2% (inactive); in assay [2] (at 50.0 µM), 50.1% (inactive). In addition, the growth inhibition in assay [3] (setting [7]) is 0% (inactive); in assay [3] (setting [8]), -2% (inactive); in assay [3] (at 50.0 µM) it was 71.1% (active); in assay [4] (setting [7]), 1% (inactive); in assay [4] (setting [8]), 3% (inactive); in assay [4] (at 50.0 µM), 10.4% (inactive). Also, the growth inhibition in assay [5] (setting [7]) is 3% (inactive); in assay [5] (setting [8]), 8% (inactive); in assay [5] (at 50.0 µM), 74.2% (active); in assay [6] (setting [7]), 12% (inactive); in assay [6] (setting [8]), -6% (inactive); in assay [6] (at 50.0 µM), 69.5% (inactive).
As to `CC/C(=C\c1ccc(Cl)cc1)[N+](=O)[O-]`, the growth inhibition in assay [1] (setting [7]) is 34% (inactive); in assay [1] (setting [8]) it was 99% (active); in assay [1] (at 50.0 µM), 13.1% (inactive); in assay [2] (setting [7]), 12% (inactive); in assay [2] (setting [8]), 99% (active); in assay [2] (at 50.0 µM) it was -3.1% (inactive). Besides, the growth inhibition in assay [3] (setting [7]) is 14% (inactive); in assay [3] (setting [8]), 99% (active); in assay [3] (at 50.0 µM), 53.1% (inactive); in assay [4] (setting [7]), 7% (inactive); in assay [4] (setting [8]), 99% (active); in assay [4] (at 50.0 µM), -5.45% (inactive). The growth inhibition in assay [5] (setting [7]) was 25% (inactive); in assay [5] (setting [8]), 99% (active); in assay [5] (at 50.0 µM), 4.95% (inactive); in assay [6] (setting [7]), 13% (inactive); in assay [6] (setting [8]) it was 99% (active); in assay [6] (at 50.0 µM), 8.15% (inactive).
`C=CCC[CH2][Sn]([c]1ccccc1)([c]1ccccc1)[c]1ccccc1`: the growth inhibition in assay [1] (setting [7]) is 98% (active); in assay [1] (setting [8]), 93% (active); in assay [1] (at 50.0 µM) it was 99.5% (active); in assay [2] (setting [7]) it was 99% (active); in assay [2] (setting [8]) it was 98% (active); in assay [2] (at 50.0 µM) it was 99.5% (active). Also, the growth inhibition in assay [3] (setting [7]) is 99% (active); in assay [3] (setting [8]), 98% (active); in assay [3] (at 50.0 µM), 99.4% (active); in assay [4] (setting [7]), 98% (active); in assay [4] (setting [8]), 96% (active); in assay [4] (at 50.0 µM) it was 98.2% (active). The growth inhibition in assay [5] (setting [7]) is 97% (active); in assay [5] (setting [8]) it was 97% (active); in assay [5] (at 50.0 µM), 99% (active); in assay [6] (setting [7]), 99% (active); in assay [6] (setting [8]), 97% (active); in assay [6] (at 50.0 µM) it was 99.4% (active).
Turning to `CC12CCC(O)CC1=CCC1C2CCC2(C)C(NC(=O)C3CCCN3C(=O)CN(CCCl)CCCl)CCC12` (stereo unspecified), the growth inhibition in assay [1] (setting [7]) was -5% (inactive); in assay [1] (setting [8]) it was 56% (inactive); in assay [1] (at 50.0 µM) it was 79% (active); in assay [2] (setting [7]), -4% (inactive); in assay [2] (setting [8]) it was 46% (inactive); in assay [2] (at 50.0 µM) it was 72.5% (active). The growth inhibition in assay [3] (setting [7]) was 1% (inactive); in assay [3] (setting [8]), 80% (active); in assay [3] (at 50.0 µM), 91.5% (active); in assay [4] (setting [7]), -5% (inactive); in assay [4] (setting [8]), 34% (inactive); in assay [4] (at 50.0 µM), 63.2% (inactive). The growth inhibition is -6% (inactive) in assay [5] (setting [7]); 38% (inactive) in assay [5] (setting [8]); 64.8% (inactive) in assay [5] (at 50.0 µM); 12% (inactive) in assay [6] (setting [7]); 76% (active) in assay [6] (setting [8]); 86.8% (active) in assay [6] (at 50.0 µM).
Regarding `CC(C)C1=CC23CCC4C(C)(C(=O)O)CCCC4(C)C2CC1OO3` (stereo unspecified), the growth inhibition in assay [1] (setting [7]) is 37% (inactive); in assay [1] (setting [8]), 91% (active); in assay [1] (at 50.0 µM), 98.2% (active) and 98.8% (active); in assay [2] (setting [7]), 10% (inactive); in assay [2] (setting [8]) it was 94% (active); in assay [2] (at 50.0 µM), 93.1% (active) and 98.8% (active). Also, the growth inhibition in assay [3] (setting [7]) was 17% (inactive); in assay [3] (setting [8]), 84% (active); in assay [3] (at 50.0 µM), 98.2% (active) and 98.9% (active); in assay [4] (setting [7]), 1% (inactive); in assay [4] (setting [8]), 78% (active); in assay [4] (at 50.0 µM), 97% (active) and 90.4% (active). Besides, the growth inhibition in assay [5] (setting [7]) was -3% (inactive); in assay [5] (setting [8]) it was 80% (active); in assay [5] (at 50.0 µM), 98% (active) and 99.5% (active); in assay [6] (setting [7]), 27% (inactive); in assay [6] (setting [8]), 89% (active); in assay [6] (at 50.0 µM), 98.5% (active) and 95.2% (active).
Consider `C/C(=N\Nc1ccccn1)C1CC[N-]C2C(O)CCCC12.C/C(=N\Nc1ccccn1)C1CC[N-]C2C(O)CCCC12.[Cu+2]` (stereo unspecified), for which the growth inhibition is 98% (active) in assay [1] (setting [7]); 98% (active) in assay [1] (setting [8]); 99% (active) in assay [1] (at 50.0 µM); 99% (active) in assay [2] (setting [7]); 99% (active) in assay [2] (setting [8]); 99.5% (active) in assay [2] (at 50.0 µM). The growth inhibition in assay [3] (setting [7]) was 98% (active); in assay [3] (setting [8]), 99% (active); in assay [3] (at 50.0 µM), 99.4% (active); in assay [4] (setting [7]) it was 98% (active); in assay [4] (setting [8]), 97% (active); in assay [4] (at 50.0 µM), 98.9% (active). Moreover, the growth inhibition in assay [5] (setting [7]) was 99% (active); in assay [5] (setting [8]), 98% (active); in assay [5] (at 50.0 µM), 99% (active); in assay [6] (setting [7]) it was 99% (active); in assay [6] (setting [8]), 98% (active); in assay [6] (at 50.0 µM), 99.3% (active).

Source of the values: PubChem BioAssay (NCI).
